Among the data in PubChem BioAssay AID1347426 (Functional Genomics Laboratory (NCATS/FGL), 2020) are median seed-adjusted z-score values, retold here.

About 1,400 (4.5%) of roughly 31,000 sequences were called active. This is one part of a sample in which actives are shown more often than they occur. Unmarked numbers belong to inactive results.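 How the source made its calls: active means median seed-adjusted z-score above 1 or below -1; inactive means the rest.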

This experiment can be described thus: Novel Modifiers of Survival Motor Neuron (SMN) Protein: Gene Identification via Genome-wide siRNA Screen.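 Further: luminescence tracks full-length SMN protein made from the SMN2 reporter.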 Particulars: HEK293T SMN2-luciferase reporter, siRNA knockdown, 72 h; actives lie on both sides. In a few lines:
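Genome-wide siRNA screen (10418 genes, 3 siRNAs each, 1 pmol per well) by reverse transfection in HEK293T cells stably carrying an SMN2-luciferase reporter; luminescence after 72 hours, normalized to negative-control siRNA, log10-transformed, MAD-scored.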
In general terms: Reporter assays use an easily measured gene product as a stand-in for the process of interest.
As for GGAAGUACGUUCCAUACAATT against GALNT17, the median seed-adjusted z-score is 0.392.

Consider GCACCUUUGUGACCUAUGATT against KIF9, for which the median seed-adjusted z-score is 0.

Take CAGCUUCGAUAUAAGGAAATT against MYST2: the median seed-adjusted z-score is -1.46 (active).

In the case of GAUGAUAUUUAUUCACCAATT against ZBTB25, the median seed-adjusted z-score is 0.

Consider GAAGAUCAUUAGAUUUCUATT against SULT1B1, for which the median seed-adjusted z-score is -0.115.

With CCAAAGUGGGUGUCAACGATT against BGN, the median seed-adjusted z-score is 0.376.

GGAUGUUGAUGAAGGCAAATT against LDHAL6A: the median seed-adjusted z-score was -0.15.

Take GGAAGUAAAUGUUGUUUUATT against CCL11: the median seed-adjusted z-score was -0.221.

For the sequence CAUGGACGAGAUCAAGGAATT against AGXT, the median seed-adjusted z-score is 0.017.

For GUUAUGCCUUUAUUAAUUUTT against SF3B4, the median seed-adjusted z-score was -2.56 (active).

Turning to GCAAGAUCCGAGAAGAAUATT against TUBB, the median seed-adjusted z-score is -0.307.

As for AGAAUACGAUGACCACCAATT against RING1, the median seed-adjusted z-score was 0.685.

As to GCUUGACCCUUAGACGGAATT against LILRB3, the median seed-adjusted z-score is 0.0304.

As to CGCUGAAACCCGAUUCCUATT against ANPEP, the median seed-adjusted z-score was 0.252.

Regarding CCACAUGCUUCAAACAUCATT against TOR1A, the median seed-adjusted z-score is -0.231.

Turning to AGCUAGGCCUGGAUAUCGATT against KRT83, the median seed-adjusted z-score is 1.15 (active).

Turning to GGACUGAUCAUGAACCUCUTT against CPEB3, the median seed-adjusted z-score was 0.086.

For the sequence GAGCUUCAACUAACAGGAATT against NUPL2, the median seed-adjusted z-score is 0.134.

In the case of CAAGGGCACAGGCACAAAATT against SBK1, the median seed-adjusted z-score is 0.0587.

On to GACGACCAAUUAUAGUUUATT against ZRANB1, for which the median seed-adjusted z-score was -0.347.

Regarding GGUACAUCAUGAUAGAACATT against ABCD2, the median seed-adjusted z-score was -0.102.

Consider AGCCUAUGGUCGGAACGAATT against APOBEC3F, for which the median seed-adjusted z-score is -0.315.

Consider UUACCAUCGUGAAGAGAAATT against CLEC5A, for which the median seed-adjusted z-score is -1.07 (active).

As for GCACCGUCUAUGUCACCAUTT against GAL3ST3, the median seed-adjusted z-score was -0.54.

Take CCAUCUAUGAGGCGGGAAATT against MFI2: the median seed-adjusted z-score was 0.365.

Regarding GCAGCUCAACGGCAAAGAATT against RBM14, the median seed-adjusted z-score was -0.0317.

CAACAACCCUUAUCGUAAATT against POLQ: the median seed-adjusted z-score is 0.203.

On to CCAUGGGAAUCCAAUCUGUTT against PTTG1, for which the median seed-adjusted z-score is -0.459.

GAAUGGAAGAUUUCACCUUTT against SNAPC3: the median seed-adjusted z-score was -1.72 (active).

As to UCACAGAGCCUAUUAUUUUTT against PRKY, the median seed-adjusted z-score is 0.168.

As for UCUACAAGCUGGACCCUGATT against MYO1G, the median seed-adjusted z-score was -0.907.

With GCAGUUAUUGGUACUAAUATT against MOAP1, the median seed-adjusted z-score is 0.0405.

Regarding GAGAAAUGCUUGGAGUCCATT against FKBPL, the median seed-adjusted z-score was -1.11 (active).

With CGCAGGUUCUACCAGAUGATT against HS3ST6, the median seed-adjusted z-score is 0.

Take AUGUUUCAAUAGAUCCAGATT against LIMD2: the median seed-adjusted z-score is 0.418.

Turning to GAGAGUGCCUUACACCAAATT against HOXD13, the median seed-adjusted z-score is 0.116.

As for GGAUGAAGGUAGUUACGUUTT against RAVER2, the median seed-adjusted z-score is -0.258.

Turning to GGACACUAUAAGAAAGGAATT against FNTA, the median seed-adjusted z-score is 1.04 (active).

Turning to AGCUCAUAGCUGACCCAGATT against ZC3H3, the median seed-adjusted z-score is -0.622.

With GGAAAAGUUCUGAAGACUATT against CPOX, the median seed-adjusted z-score is -0.135.

Regarding GGACAACGAUAACCGAUCATT against CA1, the median seed-adjusted z-score is 0.262.

Turning to CGAUCAACUCCUUAAAGGATT against FLRT2, the median seed-adjusted z-score was -0.00573.

In the case of CAUUAUCUAUUCUAGACAATT against TTC18, the median seed-adjusted z-score is -1.15 (active).

As for CUUGGAUACAGAUACGUUUTT against TLK1, the median seed-adjusted z-score is -0.0133.

For CCACUACCCUGAGAACUUUTT against TOP3B, the median seed-adjusted z-score was -1.11 (active).

As to CCAAUGCCCAGAUUAUGUATT against CELSR2, the median seed-adjusted z-score was -0.493.

With GGUCGAAUGAUAAGGUGUATT against PTK2, the median seed-adjusted z-score was -0.0806.

As to GGUGUUGUUUCAUCGUUUUTT against CCNL1, the median seed-adjusted z-score was -1.26 (active).

Consider GCAUCACACUCACCAACUATT against GPR124, for which the median seed-adjusted z-score was 0.00658.

With GCAUCAGGUGAACAUCAAATT against TRIM16, the median seed-adjusted z-score was 0.345.

Consider CGAUAUGGAAAAUCCCUAUTT against ANXA10, for which the median seed-adjusted z-score was 0.0445.

On to CAUCAGGAAUGGAAUUACATT against SKIL, for which the median seed-adjusted z-score was -0.868.

With CCCUAUCAGUCCAAUGGAATT against PRDM4, the median seed-adjusted z-score was 0.0804.

CAGUUAUGAUUGGUGGAGATT against CDC42: the median seed-adjusted z-score is -0.0938.

As to UCCUAAAUGUGACCCGGUATT against ZMYND19, the median seed-adjusted z-score is 0.369.

For GAUCCGAGAUCAACACCUUTT against PIK3R3, the median seed-adjusted z-score was -1.88 (active).

On to GGAAACUCGUCGUUCAAUATT against IL13RA1, for which the median seed-adjusted z-score is 0.269.

In the case of GGGUAUCACCUCACGCUUATT against ABCA12, the median seed-adjusted z-score was 0.0759.

On to CGGCGGAGUUUAUAGAUAATT against BCKDHA, for which the median seed-adjusted z-score was -0.299.

In the case of AUACGGCUCUAACAGAUUATT against DBI, the median seed-adjusted z-score was 0.0661.

For the sequence GCCUCUACCUCUUCGAAAATT against CLEC11A, the median seed-adjusted z-score is -1.1 (active).

In the case of GGAUCGUGGUUGCAGGGAUTT against DNASE1, the median seed-adjusted z-score was -0.35.

As to ACAUGAAGGUGAAUCCUGUTT against COX4I2, the median seed-adjusted z-score is -0.0202.

Regarding GCAGUGUAUAGAACGAGAATT against RNGTT, the median seed-adjusted z-score was -1.55 (active).

Take CUACUAUUCAGAGACAACATT against GPR3: the median seed-adjusted z-score was 0.

For the sequence CCAAUAUUGUGGAUCCUUUTT against HTR4, the median seed-adjusted z-score is 0.444.

With GACCGAGAAGUACCGCUGATT against HBZ, the median seed-adjusted z-score is -0.0054.

As to CGGCAGACACUGAACAUCATT against SLC6A18, the median seed-adjusted z-score was 0.148.

For the sequence GCAUGGUAUUGGAAUAACUTT against CHEK1, the median seed-adjusted z-score is -5.1 (active).
